# Measurements published in PubChem BioAssay (NCI).
# The panel holds about 79,000 compounds, 15% with a hit somewhere; the sample as a whole holds those more often. Unmarked numbers belong to inactive results. Active and inactive are the calls of the source. Rule as the data show it: active = growth inhibition above about 70%; inactive = the rest. Where a SMILES comes first, the peptide text is derived from it. Bridges are numbered along the chain shown (N, C = ends). Roman numbers before positions name the chains, in order.
# How the values were obtained:
# [1] = NCI Yeast Anticancer Drug Screen. Data for the rad50 strain (AID 155);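 also: 0% = growth of vehicle-only cultures of the same strain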; conditions: S. cerevisiae rad50 strain growth inhibition; at 50.0 µM; hits give high values
# Procedure, shortened: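 DNA repair mutant yeast, compound exposure, growth read-out; inhibition is taken relative to vehicle.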
# [2] = NCI Yeast Anticancer Drug Screen. Data for the mec2-1 strain (AID 157); conditions: S. cerevisiae mec2-1 strain, at 50.0 µM, hits give high values
# Procedure, shortened: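 Yeast mec2-1 mutant treated with compound. Readout: growth inhibition vs vehicle controls.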
# [3] = NCI Yeast Anticancer Drug Screen. Data for the sgs1 mgt1 strain (AID 161);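 also: 0% = growth of cultures given vehicle only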; conditions: S. cerevisiae sgs1 mgt1 strain, at 50.0 µM, hits give high values
# Procedure, shortened: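 Mutant yeast exposed to compound; growth scored against vehicle-only wells.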
# [4] = NCI Yeast Anticancer Drug Screen. Data for the cln2 rad14 strain (AID 165);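 also: 0% = growth equal to vehicle treated cultures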; conditions: S. cerevisiae cln2 rad14 strain, at 50.0 µM, hits give high values
# Procedure, shortened: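 cln2 rad14 yeast strain; compound exposure; growth inhibition read vs vehicle controls.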
# [5] = NCI Yeast Anticancer Drug Screen. Data for the bub3 strain (AID 167); conditions: S. cerevisiae bub3 mutant strain, at 50.0 µM, hits give high values
# Procedure, shortened: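 In this screen, a yeast mutant lacking normal mitotic checkpoint function is challenged with compound. Relative growth versus vehicle gives the inhibition value.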
# [6] = NCI Yeast Anticancer Drug Screen. Data for the mlh1 rad18 strain (AID 175); conditions: S. cerevisiae mlh1 rad18 strain growth inhibition; at 50.0 µM; hits give high values
# Procedure, shortened: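 Yeast w/ defined DNA-repair lesions; compound exposure; growth vs vehicle controls → % inhibition.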
SMILES,growth inhibition [1] [%],growth inhibition [2] [%],growth inhibition [3] [%],growth inhibition [4] [%],growth inhibition [5],growth inhibition [6] [%]
COc1ccc(S(=O)(=O)c2ccc(F)cc2)cc1,-22.1,-14.2,-3.65,-5.8,-12.7%,–
COc1ccc2oc3c(ccc[n+]3C)c(=O)c2c1,-22.9,-14.7,-12.1,10.9,-2.9%,–
c1ccc2[nH]cnc2c1,7.85,-1.55,0.65,-4.4,8.7%,–
CCOC(=O)C(C=Nc1ccc(S(N)(=O)=O)cc1)C(=O)OCC,-8.15,4.85,12.1,-22.4,-1.1%,–
CC1=C(CN(CC(=O)O)CC(=O)O)C(=O)C(C(C)C)=C/C1=C(\c1ccccc1S(=O)(=O)O)c1cc(C(C)C)c(O)c(CN(CC(=O)O)CC(=O)O)c1C,-3.55,-24.8,11.4,4.2,0.75%,–
CCOC(=O)c1ccc(NCc2cccc([N+](=O)[O-])c2)cc1,10.2,-18.5,10.4,0.45,73.8% (active),–
CN1C(=S)CSc2ccccc21,-8.5,-4,-11.3,26,-9.75%,–
CCC(C)C(N)C(=O)NC(C(=O)O)C(C)C (stereo not drawn) (H-Ile-Val-OH; configuration not given here),-32.4,-13.6,-0.2,-41.9,-0.25%,–
COc1ccc(OC)c2c(Nc3ccc(S(=O)(=O)O)c4cc(S(=O)(=O)O)cc(S(=O)(=O)O)c34)cc(C)nc12,2.5,-6.4,9.25,3.1,6.8%,–
CC(C)CC(NC(=O)C(N)CSSCC(N)C(=O)NC(CC(C)C)C(=O)O)C(=O)O (stereo not drawn) (I: H-Cys-Leu-OH / II: H-Cys-Leu-OH; disulfide I:1-II:1; configuration not given here),-10.6,-6.85,-9.8,-23.1,-1.25%,–
CCCCCCCc1cc(=O)[nH]c(=S)[nH]1,4.05,-4.9,0.5,-10.8,11.3%,–
CCCC(=O)OCCc1ccccc1,12.8,10.3,16.4,-65.5,5.1%,–
CCN1C(=O)C(=O)C(CC)(CC)C1=O,-8.4,-1.75,-7,-8.25,0.85%,–
O=C(O)COc1ccccc1F,-27.9,12.1,-14.4,-25.9,3%,–
Cc1ccc(S(=O)(=O)OCC(C)C(c2ccccc2)c2ccccc2)cc1 (configuration not stated),7.45,1.9,-4.55,-20.9,-3.3%,–
C/C=C/C(=O)OC1CCCC1,30.9,11.7,23.6,18.9,10%,–
O=c1c2cccnc2[nH]c2ccc3[nH]ncc3c12,-17.2,-25.9,-13.4,26.4,-30.9%,15.6
CN(C)CC(=O)N1CCc2c([nH]c3ccccc23)C1c1cccnc1 (configuration not stated),-44.9,-10.2,3.6,-3.1,-15.3%,-16.9
NC(=O)C(Cc1ccccc1)c1ccccc1 (configuration not stated),-12.2,-15.2,-7.55,-23,-16.6%,18.4
CCCCCCCCCCCC(=O)CC(=O)c1c(O)cccc1O,1.35,-11.6,6.45,0.1,20.7%,-12.2
S=c1ccc2ccccc2[nH]1,-16.9,-8.15,-0.75,-13,-16.1%,-13.8
CCOc1c(F)ccc(F)c1-c1c(F)ccc(F)c1OCC,-7.5,-0.3,5.65,2.4,3.3%,-5.2
Cc1c(C(N)=O)c(-c2ccccc2)c(-c2ccccc2)n1Nc1ccccc1,16.9,-2.65,13.7,11.9,-5.05%,23.7
